We go through 36 molecules from PubChem BioAssay (EPA / NIEHS).

Usually AC50 stands for the concentration at which the activity in the assay is half-maximal.

SMILES strings stand for the structures. Results filed as inconclusive are left out. Calls of active or inactive are those of the source. How the source made its calls: active means hit-call score of the fitted dose curve at least 0.9, where 1 is the maximum; inconclusive means response in the unintended direction; inactive means score below 0.9.

Sequence of Peroxisome proliferator-activated receptor gamma (Homo sapiens) (P37231 whole entry, looked up): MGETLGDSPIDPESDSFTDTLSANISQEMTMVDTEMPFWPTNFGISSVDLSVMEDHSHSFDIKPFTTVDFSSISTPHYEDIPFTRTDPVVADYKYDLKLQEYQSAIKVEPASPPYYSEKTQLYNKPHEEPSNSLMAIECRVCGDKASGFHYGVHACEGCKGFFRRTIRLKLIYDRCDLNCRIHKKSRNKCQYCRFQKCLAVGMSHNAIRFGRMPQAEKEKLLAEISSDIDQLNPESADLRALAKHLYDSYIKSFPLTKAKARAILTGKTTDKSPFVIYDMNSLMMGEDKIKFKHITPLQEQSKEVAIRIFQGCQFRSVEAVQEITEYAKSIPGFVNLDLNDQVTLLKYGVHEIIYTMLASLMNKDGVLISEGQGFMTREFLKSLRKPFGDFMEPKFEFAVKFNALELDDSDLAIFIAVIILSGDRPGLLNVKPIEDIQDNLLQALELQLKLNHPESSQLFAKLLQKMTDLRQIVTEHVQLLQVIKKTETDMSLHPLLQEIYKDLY
Sequence of human Dopamine Transporter (DAT), SLC6A3 (gene 6531) (Q01959 whole entry, looked up): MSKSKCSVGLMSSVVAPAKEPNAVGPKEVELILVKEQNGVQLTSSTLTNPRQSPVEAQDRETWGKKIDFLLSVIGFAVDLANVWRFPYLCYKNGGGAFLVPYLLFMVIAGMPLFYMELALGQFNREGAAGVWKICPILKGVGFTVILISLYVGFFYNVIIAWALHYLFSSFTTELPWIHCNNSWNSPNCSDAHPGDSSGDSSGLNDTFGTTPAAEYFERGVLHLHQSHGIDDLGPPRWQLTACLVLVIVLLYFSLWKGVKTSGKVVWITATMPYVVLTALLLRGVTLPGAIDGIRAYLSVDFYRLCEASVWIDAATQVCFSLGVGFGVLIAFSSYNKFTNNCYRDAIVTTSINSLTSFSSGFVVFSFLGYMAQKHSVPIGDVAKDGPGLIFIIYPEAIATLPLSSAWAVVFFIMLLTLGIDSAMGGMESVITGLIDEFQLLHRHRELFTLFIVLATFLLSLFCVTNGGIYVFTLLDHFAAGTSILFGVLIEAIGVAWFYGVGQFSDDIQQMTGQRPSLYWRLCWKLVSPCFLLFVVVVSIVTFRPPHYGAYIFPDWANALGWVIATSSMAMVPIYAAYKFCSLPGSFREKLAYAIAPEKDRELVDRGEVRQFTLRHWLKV
Sequence of guinea pig Sigma Receptor, Non-selective Binding, SIGMAR1 (gene 100135589) (Q60492 whole entry, looked up): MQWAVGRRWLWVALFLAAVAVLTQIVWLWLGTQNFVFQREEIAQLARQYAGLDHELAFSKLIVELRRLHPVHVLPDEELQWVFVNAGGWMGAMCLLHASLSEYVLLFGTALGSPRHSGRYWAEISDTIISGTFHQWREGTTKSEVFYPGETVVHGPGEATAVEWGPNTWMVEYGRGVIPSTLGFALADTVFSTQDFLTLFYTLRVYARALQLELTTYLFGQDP
Sequence of human Serotonin Transporter (SERT), SLC6A4 (gene 6532) (P31645 whole entry, looked up): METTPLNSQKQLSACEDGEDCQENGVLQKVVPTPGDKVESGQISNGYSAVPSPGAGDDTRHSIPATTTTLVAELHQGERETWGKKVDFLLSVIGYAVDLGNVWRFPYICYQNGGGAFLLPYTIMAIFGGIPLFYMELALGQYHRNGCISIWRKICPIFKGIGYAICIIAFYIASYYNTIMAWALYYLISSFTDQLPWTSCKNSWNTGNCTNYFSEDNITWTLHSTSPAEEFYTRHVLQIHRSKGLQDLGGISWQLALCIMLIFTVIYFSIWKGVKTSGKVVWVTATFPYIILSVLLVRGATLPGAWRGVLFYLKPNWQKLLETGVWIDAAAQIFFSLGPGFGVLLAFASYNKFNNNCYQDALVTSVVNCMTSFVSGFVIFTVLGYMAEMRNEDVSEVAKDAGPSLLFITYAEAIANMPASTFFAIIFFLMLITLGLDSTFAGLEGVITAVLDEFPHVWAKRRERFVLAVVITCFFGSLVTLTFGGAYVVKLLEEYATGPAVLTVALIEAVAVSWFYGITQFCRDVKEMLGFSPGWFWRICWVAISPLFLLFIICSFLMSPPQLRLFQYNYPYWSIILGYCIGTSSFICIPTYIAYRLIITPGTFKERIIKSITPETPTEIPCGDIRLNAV

The target in one experiment is guinea pig Sigma Receptor, Non-selective Binding, SIGMAR1 (gene 100135589) (UniProt Q60492). Kind of experiment: NVS_OR_gSIGMA_NonSelective: NovaScreen (NVS) Nuclear Receptor Binding Assay for guinea pig Sigma Receptor, Non-selective Binding (AID 2283367). Summed up:
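Guinea pig brain membrane sigma sites were labelled with a radioligand, and bound radioactivity was counted after filtration 1 h post-dose. Compounds were screened at 25 uM in duplicate, then retested as concentration series when active.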
Turning to `CSC(=O)c1c(C(F)F)nc(C(F)(F)F)c(C(=O)SC)c1CC(C)C`, the molecule was called inactive.
On to `CCN(CC)C(=O)C(C)Oc1cccc2ccccc12` (stereo not drawn), for which the AC50 was 18.8 µM (active).
With `Cn1c(-c2ccccc2)cc(-c2ccccc2)[n+]1C`, the AC50 is 0.133 µM (active).
On to `CCCN(CC)CC1COC2(CCC(C(C)(C)C)CC2)O1` (stereo not drawn), for which the AC50 was 0.0101 µM (active).
Consider `COP(=S)(OC)Oc1ccc([N+](=O)[O-])c(C)c1`, for which the half-maximal activity concentration (AC50) is 3.93 µM (active).
Consider `CCOC(=O)C(C)OC(=O)c1cc(Oc2ccc(C(F)(F)F)cc2Cl)ccc1[N+](=O)[O-]` (stereo not drawn), for which the molecule was called inactive.
`N#CN=C1SCCN1Cc1ccc(Cl)nc1`: the call was inactive.
`CC1(C)CON(Cc2ccccc2Cl)C1=O`: the AC50 was 15.2 µM (active).

In another experiment the test system is guinea pig Dopamine Transporter (DAT), gene 100714898. In words: NVS_TR_gDAT: NovaScreen (NVS) Transporter Assay for guinea pig Dopamine Transporter (DAT) (AID 2283369).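 Further: active compounds lower bound radioligand signal relative to DMSO.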 Summed up:
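Radioligand displacement on membranes from guinea pig striatum, 2 h exposure, bound label counted by filtration and scintillation. Tested at 25 uM in duplicate, then actives in concentration series to 50 uM; DMSO as negative control.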
On to `CC1(C)C(C=C(Cl)Cl)C1C(=O)OC(C#N)c1cccc(Oc2ccccc2)c1` (stereo not drawn), for which the AC50 was 9.19 µM (active).
`CC1(C)CCC(=Cc2ccc(Cl)cc2)C1(O)Cn1cncn1` (stereo not drawn): the concentration at half-maximal activity (AC50) is 1.19 µM (active).
Consider `CCOc1cc(C(C)(C)C)ccc1C1COC(c2c(F)cccc2F)=N1` (stereo not drawn), for which the result was inactive.
On to `Cc1cc(C)nc(Nc2ccccc2)n1`, for which the AC50 was 22 µM (active).
As to `CCCCC(C#N)(Cn1cncn1)c1ccc(Cl)cc1` (stereo not drawn), the AC50 is 15.4 µM (active).
In the case of `CCOC(=O)C(C)OC(=O)c1cc(Oc2ccc(C(F)(F)F)cc2Cl)ccc1[N+](=O)[O-]` (stereo not drawn), the molecule was classed as inactive.
As for `CC1(C)C(C(=O)OC(C#N)c2cccc(Oc3ccccc3)c2)C1(C)C` (stereo not drawn), the AC50 was 15.8 µM (active).
For the molecule `OC(c1ccc(Cl)cc1)(c1ccc(Cl)cc1)C(Cl)(Cl)Cl`, the molecule was classed as inactive.

A further experiment has as its target Peroxisome proliferator-activated receptor gamma (Homo sapiens) (UniProt P37231). Kind of experiment: NVS_NR_hPPARg: NovaScreen (NVS) Nuclear Receptor Binding Assay for human Peroxisome Proliferator-activated Receptor gamma (PPARg) (AID 2283370). The method, boiled down:
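Fluorescence polarization readout of ligand binding to extracted human PPARg, measured at 2 h. Duplicate single-point screen at 25 uM, then concentration-series retesting; activity defined as signal loss versus DMSO.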
For `COP(=S)(OC)Oc1ccc([N+](=O)[O-])c(C)c1`, the AC50 is 3.38 µM (active).
Consider `CCNP(=S)(OC)O/C(C)=C/C(=O)OC(C)C` (stereo not drawn), for which the molecule was called inactive.
Regarding `Cc1c(COC(=O)[C@@H]2[C@H](/C=C(\Cl)C(F)(F)F)C2(C)C)cccc1-c1ccccc1`, the molecule was classed as inactive.
For `O=C1C2CC=CCC2C(=O)N1SC(Cl)(Cl)Cl` (stereo not drawn), the molecule was called inactive.
For the molecule `COCC(=O)N(c1c(C)cccc1C)C(C)C(=O)OC` (stereo not drawn), the molecule was called inactive.
On the same count and under the same terms, the entry for `Nc1c(Cl)c(F)nc(OCC(=O)O)c1Cl` is “inactive”; for `CCN(CC)c1nc(C)cc(OP(=S)(OC)OC)n1` it is “inactive”.
As to `CCCC(=NOCC)C1=C(O)CC(CC(C)SCC)CC1=O` (stereo not drawn), the molecule was called inactive.
Still for that read-out and setting: under `Cc1cc(C)nc(Nc2ccccc2)n1` stands “inactive”.
Consider `CC(C)=CC1C(C(=O)OCc2coc(Cc3ccccc3)c2)C1(C)C` (stereo not drawn), for which the half-maximal activity concentration (AC50) is 2.9 µM (active).
In the case of `CCCCC(O)(Cn1cncn1)c1ccc(Cl)cc1Cl` (stereo not drawn), the result was inactive.
Regarding `CCCCC(C#N)(Cn1cncn1)c1ccc(Cl)cc1` (stereo not drawn), the molecule was called inactive.
For the molecule `CCOC(=O)C(C)OC(=O)c1cc(Oc2ccc(C(F)(F)F)cc2Cl)ccc1[N+](=O)[O-]` (stereo not drawn), the molecule was called inactive.
For the molecule `COCC(C)N(C(=O)CCl)c1c(C)csc1C` (stereo not drawn), the molecule was classed as inactive.
The same measure, in the same setting: under `N#Cc1c(Cl)cccc1Cl` stands “inactive”; under `N#Cc1c[nH]cc1-c1cccc2c1OC(F)(F)O2`, “inactive”.
Turning to `CCSC(=O)N1CCCCCC1`, the call was inactive.
Regarding `CC(C)NC(=O)N1CC(=O)N(c2cc(Cl)cc(Cl)c2)C1=O`, the molecule was classed as inactive.
On to `CC(C)(C)C(=O)C(Oc1ccc(Cl)cc1)n1cncn1` (stereo not drawn), for which the molecule was called inactive.

A further experiment concerns the target human Serotonin Transporter (SERT), SLC6A4 (gene 6532) (UniProt P31645). Kind of experiment: NVS_TR_hSERT: NovaScreen (NVS) Transporter Assay for human Serotonin Transporter (SERT) (AID 2283372). The method, boiled down: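 Human platelet membrane preparation; displacement of radioligand from serotonin transporter measured after 1 h by filtration and scintillation counting. Single 25 uM duplicate screen, then concentration series for actives, with DMSO as negative baseline.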
For the molecule `CNC(=O)Oc1cccc2ccccc12`, the call was inactive.
Regarding `COP(=S)(OC)Oc1ccc([N+](=O)[O-])c(C)c1`, the half-maximal activity concentration (AC50) is 1.99 µM (active).
With `CCOC(=O)C(C)OC(=O)c1cc(Oc2ccc(C(F)(F)F)cc2Cl)ccc1[N+](=O)[O-]` (stereo not drawn), the outcome was inactive.
As for `CC(C)N1C(=O)c2ccccc2NS1(=O)=O`, the result was inactive.
Same read-out and setting: under `CCOc1nc(F)cc2nc(S(=O)(=O)Nc3c(Cl)cccc3Cl)nn12` stands “inactive”.

The target of another experiment is human Dopamine Transporter (DAT), SLC6A3 (gene 6531) (UniProt Q01959). Kind of experiment: NVS_TR_hDAT: NovaScreen (NVS) Transporter Assay for human Dopamine Transporter (DAT) (AID 2283374).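 Further: activity means loss of bound radioligand signal relative to DMSO.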 The method, boiled down:
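Duplicate single-point screening at 25 uM preceded concentration-series follow-up of actives. Binding was measured by competitive displacement of a radioligand from DAT protein, filter-counted by scintillation 1 h after dosing. Decrease relative to DMSO taken as activity.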
Regarding `CSC(=O)c1c(C(F)F)nc(C(F)(F)F)c(C(=O)SC)c1CC(C)C`, the call was inactive.
As to `CC1(C)C(C=C(Cl)Cl)C1C(=O)OC(C#N)c1cccc(Oc2ccccc2)c1` (stereo not drawn), the half-maximal activity concentration (AC50) was 6.48 µM (active).
In the case of `CCOP(=O)(OCC)Oc1nc(Cl)c(Cl)cc1Cl`, the result was inactive.
Take `CCN(CC)C(=O)C(C)Oc1cccc2ccccc12` (stereo not drawn): the AC50 is 10.4 µM (active).
`COP(=S)(OC)Oc1ccc([N+](=O)[O-])c(C)c1`: the AC50 is 4.96 µM (active).
As for `CC1(C)CCC(=Cc2ccc(Cl)cc2)C1(O)Cn1cncn1` (stereo not drawn), the concentration at half-maximal activity (AC50) is 0.545 µM (active).
Regarding `CCOc1cc(C(C)(C)C)ccc1C1COC(c2c(F)cccc2F)=N1` (stereo not drawn), the molecule was classed as inactive.
Turning to `Cc1cc(C)nc(Nc2ccccc2)n1`, the AC50 is 25 µM (active).
On to `CC(C)=CC1C(C(=O)OCc2coc(Cc3ccccc3)c2)C1(C)C` (stereo not drawn), for which the AC50 is 25 µM (active).
As for `C=C(C)CN(CC)c1c([N+](=O)[O-])cc(C(F)(F)F)cc1[N+](=O)[O-]`, the concentration at half-maximal activity (AC50) was 7.64 µM (active).
Turning to `CCCCC(O)(Cn1cncn1)c1ccc(Cl)cc1Cl` (stereo not drawn), the AC50 was 2.25 µM (active).
Take `CCCCC(C#N)(Cn1cncn1)c1ccc(Cl)cc1` (stereo not drawn): the AC50 was 7.18 µM (active).
For `CCOC(=O)C(C)OC(=O)c1cc(Oc2ccc(C(F)(F)F)cc2Cl)ccc1[N+](=O)[O-]` (stereo not drawn), the concentration at half-maximal activity (AC50) is 7.94 µM (active).
Regarding `CC1(C)C(C(=O)OC(C#N)c2cccc(Oc3ccccc3)c2)C1(C)C` (stereo not drawn), the AC50 was 9.99 µM (active).
As to `CC1(C)CON(Cc2ccccc2Cl)C1=O`, the concentration at half-maximal activity (AC50) was 6.47 µM (active).
In the case of `COC(=O)N(C(=O)N1CO[C@@]2(C(=O)OC)Cc3cc(Cl)ccc3C2=N1)c1ccc(OC(F)(F)F)cc1`, the outcome was inactive.
With `OC(c1ccc(Cl)cc1)(c1ccc(Cl)cc1)C(Cl)(Cl)Cl`, the AC50 is 8.54 µM (active).
The same measure, in the same setting: under `CC(C)(C)C(=O)C(Oc1ccc(Cl)cc1)n1cncn1` (stereo not drawn) stands 0.238 µM (active).
